# Measured values reported in PubChem BioAssay.
# The source made the active and inactive calls.
# How the values were obtained:
# [1] = system: PRMT1 (protein arginine N-methyltransferase 1); test: small molecules binding arginine methyltransferase PRMT1 – biochemical, small-molecule microarray, 635 nm fluorescence, primary screen (AID 1088); conditions: higher = more signal;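 further: binding of Prmt1 protein to compounds spotted on small-molecule microarray slides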
# [2] = growth effects on S. cerevisiae YJM789 – YJM789 clinical isolate, OD600, 24 h, basal, primary screen (AID 1089); conditions: higher = more signal, called active from +8 up or from −8 down;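 further: growth of clinical yeast isolate S. cerevisiae YJM 789 seeded 1000 cells per well; test concentration not given here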
# [3] = S. pombe growth modifiers, basal conditions – strain 972, OD600, 24 h, no modulator, primary screen (AID 1090);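 further: basal condition with compound alone and no growth modifier present; test concentration not given here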; conditions: S. pombe 972 growth, higher = more signal, called active from +8 up or from −8 down
# [4] = budding yeast growth modifiers under rapamycin – strain BY4716, OD600, 96 h, primary screen (AID 1091); further: test concentration not given here; conditions: S. cerevisiae BY4716 + rapamycin, higher = more signal, called active from +8 up or from −8 down
# [5] = target: Torsin-1A-interacting protein 2 (Homo sapiens) (UniProt Q8NFQ8); test: small molecules binding lysate-expressed LULL1 – cell lysate, human LULL1 lysate, 635/667 nm fluorescence, primary screen (AID 1092); conditions: small-molecule microarray, hLULL1 lysate binding, 635 nm fluorescence; higher = more signal;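 further: probe is lysate of COS7 cells overexpressing human LULL1; score merges per-feature 667 nm fluorescence with signal-to-noise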
# [6] = optical density change of DRC41 E. coli – strain DRC41, OD650, 24 h, E. coli filamentation project, primary screen (AID 1093);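 further: MC1000 strain lacking acrAB efflux and sulA so SOS filamentation is blocked; test concentration not given here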; conditions: E. coli DRC41 growth, higher = more signal, called active from +8 up or from −8 down
# [7] = probe aLefty2 binding to arrayed compounds – biochemical, biotinylated probe, 635/667 nm fluorescence, primary screen (AID 1094); conditions: small-molecule microarray, higher = more signal;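 further: score merges spot fluorescence near 667 nm with spot signal-to-noise ratio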
# [8] = system: Noggin (protein binding on small-molecule microarray); test: small molecules binding Noggin protein – biochemical, 635/667 nm fluorescence, primary screen (AID 1095); conditions: 635 nm fluorescence, higher = more signal;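 further: score merges 667 nm feature fluorescence with signal to noise over triplicate slides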
# [9] = target: Neurogenic locus notch homolog protein 3 (Homo sapiens) (UniProt Q9UM47); test: small molecules binding NOTCH3 protein – biochemical, 635/667 nm fluorescence, primary screen (AID 1096); conditions: small-molecule microarray, 635 nm fluorescence, higher = more signal
# [10] = probe aEGFR binding to arrayed compounds – biochemical, biotinylated probe, 635/667 nm fluorescence, primary screen (AID 1097); conditions: small-molecule microarray, higher = more signal;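 further: probe is a biotinylated anti-EGFR antibody binding compounds printed on slides; score combines fluorescence near 667 nm and signal to noise of each spot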
# [11] = system: Plasmodium falciparum Sir2 (PF13_0152, Sir2A); test: Plasmodium falciparum Sir2A binding compounds – biochemical, small-molecule microarray, 635 nm fluorescence, primary screen (AID 1098); conditions: fluorescence 635 nm, higher = more signal;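 further: score merges spot fluorescence intensity with its signal-to-noise ratio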
# [12] = probe aDKK1 binding to arrayed compounds – biochemical, biotinylated probe, 635/667 nm fluorescence, primary screen (AID 1099); conditions: small-molecule microarray, higher = more signal;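 further: score merges 667nm spot fluorescence with signal to noise across triplicate slides; reference of the scale not given here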
# [13] = probe aCHRDL2 binding to arrayed compounds – biochemical, biotinylated probe, 635/667 nm fluorescence, primary screen (AID 1100); conditions: small-molecule microarray, higher = more signal
# [14] = change in splice reporter luminescence, either direction, cell-based, HEK293, spliceosome inhibition project, primary screen (AID 1101); conditions: HEK293 splicing luciferase reporter, 24 h, higher = more signal, called active from +8 up or from −8 down;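 further: HEK293 cells carrying a splicing-competent luciferase reporter gene; test concentration not given here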
# [15] = target: Fibroblast growth factor 10 (Homo sapiens) (UniProt O15520); test: compounds binding fibroblast growth factor 10 – biochemical, small-molecule microarray, 635 nm fluorescence, primary screen (AID 1102); conditions: FGF10 binding, fluorescence 635 nm, higher = more signal
# [16] = system: glycogen synthase kinase-3 (GSK3A per assay name; protocol says GSK3B); test: compounds binding glycogen synthase kinase-3 – biochemical, small-molecule microarray, 635 nm fluorescence, GSK3A, primary screen (AID 1103); conditions: fluorescence 635 nm, higher = more signal; further: the record names both GSK3A and GSK3B
# [17] = target: Epidermal growth factor receptor (Homo sapiens) (UniProt P00533); test: compounds binding epidermal growth factor receptor – biochemical, small-molecule microarray, 635 nm fluorescence, primary screen (AID 1104); conditions: EGFR binding, higher = more signal;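 further: score merges 667 nm emission intensity with spot signal to noise over triplicate slides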
# [18] = target: Follistatin-related protein 3 (Homo sapiens) (UniProt O95633); test: compounds binding follistatin-related protein 3 – biochemical, small-molecule microarray, 635 nm fluorescence, primary screen (AID 1105); conditions: FSTL3 binding, higher = more signal;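 further: score merges emission near 667 nm and signal to noise per printed spot across three slides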
# [19] = target: Dickkopf-related protein 1 (Homo sapiens) (UniProt O94907); test: small molecules binding DKK1 protein – biochemical, small-molecule microarray, 635 nm fluorescence scan, primary screen (AID 1106); conditions: higher = more signal;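 further: score merges emission near 667 nm with signal to noise over three replicate slides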
# [20] = system: Inhibin beta A chain (activin A); test: small molecules binding activin A – biochemical, small-molecule microarray, 635 nm fluorescence scan, primary screen (AID 1107); conditions: INHBA, higher = more signal;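 further: mouse activin A protein probed at 4.33 µg/mL on printed slides; score merges bound-protein fluorescence near 667 nm with spot signal-to-noise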
# Sequence of Torsin-1A-interacting protein 2 (Homo sapiens) (Q8NFQ8 whole entry, looked up): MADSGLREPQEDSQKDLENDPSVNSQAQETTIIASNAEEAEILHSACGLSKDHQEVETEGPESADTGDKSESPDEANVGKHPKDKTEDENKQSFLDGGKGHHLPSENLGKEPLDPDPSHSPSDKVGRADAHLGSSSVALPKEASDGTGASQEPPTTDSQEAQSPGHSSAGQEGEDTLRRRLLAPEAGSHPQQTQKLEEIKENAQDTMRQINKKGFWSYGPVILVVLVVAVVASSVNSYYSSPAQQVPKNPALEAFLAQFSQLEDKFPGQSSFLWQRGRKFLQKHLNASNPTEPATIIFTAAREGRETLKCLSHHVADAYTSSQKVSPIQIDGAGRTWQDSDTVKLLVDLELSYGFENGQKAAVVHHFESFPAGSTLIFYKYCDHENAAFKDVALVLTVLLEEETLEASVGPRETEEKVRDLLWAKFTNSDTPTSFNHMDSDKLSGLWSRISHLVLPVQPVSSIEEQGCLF
# Sequence of Fibroblast growth factor 10 (Homo sapiens) (O15520 whole entry, looked up): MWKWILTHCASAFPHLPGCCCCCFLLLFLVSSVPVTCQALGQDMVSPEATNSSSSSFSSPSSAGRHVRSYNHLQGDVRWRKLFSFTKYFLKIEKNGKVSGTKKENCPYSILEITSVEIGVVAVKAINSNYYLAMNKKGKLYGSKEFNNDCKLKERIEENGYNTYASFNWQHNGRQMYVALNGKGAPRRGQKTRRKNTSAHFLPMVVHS
# Sequence of Follistatin-related protein 3 (Homo sapiens) (O95633 whole entry, looked up): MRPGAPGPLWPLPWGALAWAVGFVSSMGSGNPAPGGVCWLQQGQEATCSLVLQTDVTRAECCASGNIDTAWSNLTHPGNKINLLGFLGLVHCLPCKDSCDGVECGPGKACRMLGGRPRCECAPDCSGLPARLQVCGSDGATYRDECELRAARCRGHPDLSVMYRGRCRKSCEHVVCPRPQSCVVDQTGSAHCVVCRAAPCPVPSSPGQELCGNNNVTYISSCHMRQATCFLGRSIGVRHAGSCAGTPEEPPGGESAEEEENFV
# Sequence of Neurogenic locus notch homolog protein 3 (Homo sapiens) (Q9UM47 whole entry, looked up): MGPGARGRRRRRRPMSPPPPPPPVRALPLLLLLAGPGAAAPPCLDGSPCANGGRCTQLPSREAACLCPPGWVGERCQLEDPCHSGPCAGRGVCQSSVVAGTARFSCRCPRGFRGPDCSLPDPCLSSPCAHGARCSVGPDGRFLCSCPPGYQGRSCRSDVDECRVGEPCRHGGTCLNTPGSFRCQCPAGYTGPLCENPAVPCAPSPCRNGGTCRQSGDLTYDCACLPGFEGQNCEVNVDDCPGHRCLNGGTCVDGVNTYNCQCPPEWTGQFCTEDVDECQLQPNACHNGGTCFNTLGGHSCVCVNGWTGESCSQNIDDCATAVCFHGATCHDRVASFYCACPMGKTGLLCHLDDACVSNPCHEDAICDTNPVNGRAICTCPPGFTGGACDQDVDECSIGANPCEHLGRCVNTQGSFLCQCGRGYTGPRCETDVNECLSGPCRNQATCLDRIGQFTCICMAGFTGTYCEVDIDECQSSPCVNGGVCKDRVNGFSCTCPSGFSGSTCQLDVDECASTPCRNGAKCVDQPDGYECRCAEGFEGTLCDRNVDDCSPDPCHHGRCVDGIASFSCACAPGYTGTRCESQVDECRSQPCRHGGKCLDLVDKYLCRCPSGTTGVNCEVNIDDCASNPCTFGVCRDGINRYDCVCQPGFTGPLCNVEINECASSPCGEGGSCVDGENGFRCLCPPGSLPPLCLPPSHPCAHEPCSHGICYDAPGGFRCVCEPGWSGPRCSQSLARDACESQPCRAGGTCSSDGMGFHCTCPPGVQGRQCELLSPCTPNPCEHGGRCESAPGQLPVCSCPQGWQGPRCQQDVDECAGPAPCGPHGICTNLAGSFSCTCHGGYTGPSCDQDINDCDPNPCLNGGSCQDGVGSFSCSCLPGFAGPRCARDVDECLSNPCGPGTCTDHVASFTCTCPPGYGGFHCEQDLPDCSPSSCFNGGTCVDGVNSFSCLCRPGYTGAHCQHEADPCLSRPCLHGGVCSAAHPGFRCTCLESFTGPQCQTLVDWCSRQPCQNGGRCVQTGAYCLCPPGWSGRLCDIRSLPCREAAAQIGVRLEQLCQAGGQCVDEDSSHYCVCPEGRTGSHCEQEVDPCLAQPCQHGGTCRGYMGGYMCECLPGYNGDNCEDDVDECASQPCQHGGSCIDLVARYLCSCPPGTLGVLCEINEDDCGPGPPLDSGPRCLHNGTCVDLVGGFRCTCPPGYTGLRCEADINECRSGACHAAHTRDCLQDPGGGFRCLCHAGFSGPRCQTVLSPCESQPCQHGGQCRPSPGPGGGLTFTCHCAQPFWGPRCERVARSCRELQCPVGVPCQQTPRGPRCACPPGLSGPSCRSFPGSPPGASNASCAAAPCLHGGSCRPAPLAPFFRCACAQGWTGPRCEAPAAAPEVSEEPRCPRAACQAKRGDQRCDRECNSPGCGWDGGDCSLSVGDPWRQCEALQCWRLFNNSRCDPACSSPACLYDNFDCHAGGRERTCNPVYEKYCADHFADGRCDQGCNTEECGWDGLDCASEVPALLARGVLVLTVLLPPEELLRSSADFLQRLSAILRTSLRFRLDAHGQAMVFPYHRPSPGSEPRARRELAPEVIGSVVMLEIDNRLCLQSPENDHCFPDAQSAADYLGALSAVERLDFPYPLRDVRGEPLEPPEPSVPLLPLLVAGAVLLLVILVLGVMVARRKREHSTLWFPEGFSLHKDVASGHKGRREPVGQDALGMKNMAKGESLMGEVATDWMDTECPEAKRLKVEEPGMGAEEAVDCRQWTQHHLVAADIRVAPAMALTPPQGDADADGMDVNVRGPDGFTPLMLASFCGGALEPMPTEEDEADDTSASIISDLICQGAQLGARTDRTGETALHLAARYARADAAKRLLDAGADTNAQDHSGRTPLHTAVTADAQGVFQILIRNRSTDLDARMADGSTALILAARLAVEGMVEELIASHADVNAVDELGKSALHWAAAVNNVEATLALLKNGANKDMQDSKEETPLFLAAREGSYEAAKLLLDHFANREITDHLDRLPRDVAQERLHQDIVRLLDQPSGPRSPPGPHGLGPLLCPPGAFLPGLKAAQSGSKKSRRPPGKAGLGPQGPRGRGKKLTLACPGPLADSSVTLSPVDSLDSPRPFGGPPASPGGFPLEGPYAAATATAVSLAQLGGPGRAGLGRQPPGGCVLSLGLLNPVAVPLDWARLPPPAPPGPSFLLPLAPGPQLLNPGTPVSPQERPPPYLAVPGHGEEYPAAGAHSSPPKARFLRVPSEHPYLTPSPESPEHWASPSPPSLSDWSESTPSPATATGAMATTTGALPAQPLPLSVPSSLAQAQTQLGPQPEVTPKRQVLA
# Sequence of Dickkopf-related protein 1 (Homo sapiens) (O94907 whole entry, looked up): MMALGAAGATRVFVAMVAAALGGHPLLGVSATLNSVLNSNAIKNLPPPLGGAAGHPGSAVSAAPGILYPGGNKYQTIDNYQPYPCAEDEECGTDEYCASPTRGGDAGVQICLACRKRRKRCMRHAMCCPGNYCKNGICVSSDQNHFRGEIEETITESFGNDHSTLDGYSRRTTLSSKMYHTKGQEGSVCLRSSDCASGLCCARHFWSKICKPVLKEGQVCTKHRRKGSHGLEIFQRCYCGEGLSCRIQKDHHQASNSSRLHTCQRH
# Sequence of Epidermal growth factor receptor (Homo sapiens) (P00533 whole entry, looked up): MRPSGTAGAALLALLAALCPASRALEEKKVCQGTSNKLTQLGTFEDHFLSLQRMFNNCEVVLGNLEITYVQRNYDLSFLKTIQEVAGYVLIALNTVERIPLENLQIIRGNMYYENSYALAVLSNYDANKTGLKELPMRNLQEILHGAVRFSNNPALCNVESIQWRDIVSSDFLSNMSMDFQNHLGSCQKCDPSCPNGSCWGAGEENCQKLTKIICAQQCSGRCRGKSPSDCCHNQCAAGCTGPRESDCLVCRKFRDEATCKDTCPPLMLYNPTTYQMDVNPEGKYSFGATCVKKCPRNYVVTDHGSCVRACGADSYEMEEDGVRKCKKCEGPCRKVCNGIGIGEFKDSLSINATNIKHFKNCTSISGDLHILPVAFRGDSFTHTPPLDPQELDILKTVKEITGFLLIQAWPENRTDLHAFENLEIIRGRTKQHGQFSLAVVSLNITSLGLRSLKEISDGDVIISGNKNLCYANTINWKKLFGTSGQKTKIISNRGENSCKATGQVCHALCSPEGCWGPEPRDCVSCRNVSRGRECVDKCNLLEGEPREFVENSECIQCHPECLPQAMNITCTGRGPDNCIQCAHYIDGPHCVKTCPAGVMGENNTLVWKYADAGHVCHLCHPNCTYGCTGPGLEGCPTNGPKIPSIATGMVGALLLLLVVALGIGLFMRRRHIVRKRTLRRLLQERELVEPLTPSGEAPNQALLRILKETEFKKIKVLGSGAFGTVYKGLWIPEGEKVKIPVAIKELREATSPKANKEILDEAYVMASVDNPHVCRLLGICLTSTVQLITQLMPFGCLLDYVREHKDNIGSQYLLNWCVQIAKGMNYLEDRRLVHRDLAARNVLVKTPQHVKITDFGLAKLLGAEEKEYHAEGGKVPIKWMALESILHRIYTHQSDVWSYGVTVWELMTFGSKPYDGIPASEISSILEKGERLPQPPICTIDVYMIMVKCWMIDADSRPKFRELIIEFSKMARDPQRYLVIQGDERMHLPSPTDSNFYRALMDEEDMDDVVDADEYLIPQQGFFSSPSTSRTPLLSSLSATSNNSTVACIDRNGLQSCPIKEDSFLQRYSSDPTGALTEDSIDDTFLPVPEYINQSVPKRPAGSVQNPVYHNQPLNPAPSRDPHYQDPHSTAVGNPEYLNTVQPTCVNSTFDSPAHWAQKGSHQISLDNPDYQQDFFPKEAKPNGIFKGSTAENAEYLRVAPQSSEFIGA
SMILES,composite z-score [1],z-score [2],z-score [3],z-score [4],composite z-score [5],z-score [6],composite z-score [7],composite z-score [8],composite z-score [9],composite z-score [10],composite z-score [11],composite z-score [12],composite z-score [13],z-score [14],composite z-score [15],composite z-score [16],composite z-score [17],composite z-score [18],composite z-score [19],composite z-score [20]
COC(=O)[C@@]1(Cc2ccccc2)[C@H]2c3cc(C(=O)N4CCCC4)n(Cc4ccc(C(F)(F)F)nc4)c3C[C@H]2CN1C(=O)c1ccccc1,1.19,-0.461 (inactive),0.449 (inactive),1.98 (inactive),3.64,-0.35 (inactive),0.226,0.073,1.03,0.265,1.28,0.568,1.02,-0.434 (inactive),0.881,1.32,0.0424,1.1,-0.269,0.634
CC(c1ccccc1)C(O)C1C=CC2C(=O)N(c3ccccc3)C(=O)C2N1Nc1ccc(C#N)cc1 (stereo not given),1.55,-2.46 (inactive),1.16 (inactive),37.9 (active),3.88,0.939 (inactive),0.123,0.562,1.04,0.066,1.27,0.0897,0.582,-0.44 (inactive),0.975,1.32,0.702,1.48,-0.163,0.251
CCC(CC)C(O)C1C=CC2C(=O)N(C)C(=O)C2N1N1CCCCC1 (stereo not given),1.36,-0.059 (inactive),0.274 (inactive),-0.537 (inactive),3.42,-1.29 (inactive),0.0353,0.334,1.04,0.0142,0.669,1.72,0.906,1.58 (inactive),0.91,0.93,0.411,1.43,0.233,0.539
CCOC(=O)C[C@H]1[C@H](OC(=O)Cc2ccc3c(c2)OCO3)[C@@H](NC(=O)c2ccccc2)c2cc(OCCCO)ccc2N1C(=O)Cc1ccc(OC)cc1,0.498,-2.62 (inactive),-0.91 (inactive),-0.602 (inactive),0.837,-0.429 (inactive),-0.0915,0.0752,0.206,-0.0978,-0.1,-0.386,-0.167,-2.62 (inactive),0.236,0.227,0.237,0.339,0.0486,-0.296
N[C@@H](Cc1ccccc1)Cn1cc(C2(O)CCCCC2)nn1,-0.235,-0.692 (inactive),-0.16 (inactive),-0.522 (inactive),0.205,-1.15 (inactive),-0.128,0.112,0.293,-0.14,-0.431,-0.149,0.174,0.242 (inactive),-0.493,-0.507,0.0669,-0.133,-0.0564,-0.239
COC(=O)c1c(CC[C@@H](CO)NC(=O)N[C@@H](Cc2ccccc2)Cn2cc(-c3cncn3C)nn2)oc(C(C)=O)c1C(=O)OC,1.51,0.268 (inactive),-0.0536 (inactive),-0.131 (inactive),2.99,0.916 (inactive),-0.215,0.801,0.912,-0.142,0.942,-0.193,-0.192,-1.71 (inactive),0.481,0.352,-0.913,0.367,-0.376,-0.721
COCCOC(=O)N1C(=O)[C@@]2(c3cc(C#CC4(O)CCCCCC4)ccc31)[C@H](c1ccccc1OCCO)N1[C@H](c3ccccc3)[C@H](c3ccccc3)OC(=O)[C@H]1[C@@H]2C(=O)N1CCCCCCC1,1.54,1.94 (inactive),1.26 (inactive),3.54 (inactive),3.47,0.0805 (inactive),1.31,1.75,1.1,-0.0351,1.56,2.22,1.43,-0.901 (inactive),0.846,0.502,0.638,1.5,1.09,1.71
CCCCCCc1nc(-c2ccc(OC)nc2)cc2c1[Si](C(C)C)(C(C)C)OC2,-0.741,-0.1 (inactive),-0.283 (inactive),-0.218 (inactive),-0.342,-0.647 (inactive),-0.143,-0.374,-0.123,-0.24,0.0342,-0.251,-0.037,-0.589 (inactive),-0.322,-0.574,-0.459,-0.351,-0.329,0.96
C=CCC(OC(C)=O)[C@@H]1[C@@H](N(Cc2ccc(-c3cccc(C(F)(F)F)c3)o2)C(=O)Cc2ccc(F)cc2)c2cc(OCCCO)ccc2N1C(=O)c1ccc2ccccc2n1 (stereo not given in full),-1.08,-0.203 (inactive),0.15 (inactive),-0.522 (inactive),-0.452,-1.08 (inactive),-0.0415,-0.436,-0.768,-0.157,-0.106,0.0195,0.416,-0.362 (inactive),-0.218,-1.85,-0.35,-0.281,-0.0545,1.58
COC(=O)[C@@]1(CCS(=O)(=O)c2ccccc2)N=C(c2ccc(OCCCO)cc2)O[C@H]1c1ccccc1N=[N+]=[N-],1.56,0.349 (inactive),-0.238 (inactive),34.6 (active),3.29,0.96 (inactive),-0.0341,0.492,1.09,-0.0968,1.52,0.336,0.475,0.177 (inactive),0.419,1.29,0.491,0.969,0.425,0.865
